Compound activity deposited in PubChem BioAssay by National Center for Advancing Translational Sciences (NCATS).
Shown are actives, neighbours in structure and some others; about 12% of the full set was active somewhere.
JMJD2A Tudor inh = blocks the human JMJD2A Tudor domain | AlphaScreen JMJD2A-Tudor / H3K4me3 peptide binding | Potency, µM (series often up to 114 µM), inactives show at the top dose activity change, negative = inhibition, hits mostly inhibitors | O75164 | 390,000 tested, 4.4% active; also: % is scaled to controls: 0 for no effect and ±100 for the full control effect; nearly all actives have a fitted effect of over 50% in size
Sfp inh = inhibitors of Bacillus subtilis Sfp phosphopantetheinyl transferase; 310,000 tested, 3.5% active; Potency, µM, without a hit: largest response in the series, negative = inhibition, usual class: inhibitors; Biochemical Sfp PPTase activity, qHTS;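 also: the enzyme is Sfp with the accession as filed and its product quenches rhodamine fluorescence; 0% = enzyme reaction without inhibitor and -100% = no enzyme wells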
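After 15 min at room temperature with compound, 15 nM Sfp received 5 uM rhodamine-CoA plus 12.5 uM BHQ-2-ybbR (50 mM Hepes pH 7.6, 10 mM MgCl2). Rate came from the fluorescence difference over 30 min, ex 525/em 598 nm.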
G9a inh = inhibitors of human histone lysine methyltransferase G9a; G9a H3K9 monomethylation, AlphaScreen, 2 h; AID 504332; Potency, µM (top dose mostly 102 µM), for inactives: at the top dose activity, negative = inhibition, usual class: inhibitors; 350,000 tested, 8.8% active; also: % is scaled to controls: 0 for no effect and ±100 for the full control effect; nearly all actives have a fitted effect of over 75% in size
Target sequence (Q96KQ7 913-1193 limits assumed): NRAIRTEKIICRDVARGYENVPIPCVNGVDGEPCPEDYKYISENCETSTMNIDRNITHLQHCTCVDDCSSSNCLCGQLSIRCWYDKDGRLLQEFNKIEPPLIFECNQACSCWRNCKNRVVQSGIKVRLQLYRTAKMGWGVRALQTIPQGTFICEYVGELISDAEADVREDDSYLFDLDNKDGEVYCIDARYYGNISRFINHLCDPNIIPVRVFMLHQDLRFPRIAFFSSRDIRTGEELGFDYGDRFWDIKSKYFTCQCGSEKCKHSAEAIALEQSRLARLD
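Readings reflect AlphaScreen signal from monomethyl-H3K9 antibody detection. HMT at 20 nM; substrate b-H3K9 500 nM; cofactor SAM 20 uM; 2 h RT reaction; compounds tested as titrations in qHTS with 15 min preincubation.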
BAZ2B inh = blocks human BAZ2B | AlphaScreen BAZ2B-H3K14Ac peptide displacement | Q9UIF8 | 360,000 tested, 4.4% active | Potency, µM (titrated, usually from 114 µM), inactives show at the top dose activity change, negative = inhibition, most hits filed as inhibitors; also: % is scaled to controls: 0 for no effect and ±100 for the full control effect; nearly all actives have a fitted effect of over 60% in size
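In this displacement format the biotinylated H3(5-23) peptide acetylated at Lys14 serves as ligand at 50 nM, with BAZ2B at 50 nM in PBS pH 7.4 containing 0.01% Tween-20. Donor and acceptor beads are 10 ug/mL final.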
PLK1 PBD block = PLK1 (human) polo-box domain binding inhibition; P53350; Plk1 PBD binding of FITC phosphopeptide, fluorescence polarization; Potency, µM, inactives show max response, negative = inhibition, usual class: inhibitors; 360,000 tested, 2.8% active; AID 720504; also: series mostly up to about 57 µM; % is scaled to controls: 0 for no effect and ±100 for the full control effect; nearly all actives have a fitted effect of over 65% in size
HP1b binding inh = HP1-beta chromodomain-methylated histone interaction inhibition; P83916; AlphaScreen HP1-beta / biotin-H3K9me3 peptide binding; Potency, µM (highest dose often 114 µM), for the others: top-dose activity change, negative = inhibition, actives largely listed as inhibitors; 390,000 tested, 0.56% active; AID 540317; also: nearly all actives have a fitted effect of over 70% in size
Target sequence (P83916 whole entry, looked up): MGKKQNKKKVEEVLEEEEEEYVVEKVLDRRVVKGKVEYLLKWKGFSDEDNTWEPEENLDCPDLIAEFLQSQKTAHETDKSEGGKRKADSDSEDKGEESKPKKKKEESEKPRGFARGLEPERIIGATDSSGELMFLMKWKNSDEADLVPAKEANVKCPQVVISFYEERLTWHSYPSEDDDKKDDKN
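AlphaScreen: HP1-beta (50 nM) preformed 30 min with biotin-H3(1-18)K9me3 peptide (50 nM) in PBS pH 7.4, 0.01% Tween-20. Compound added for 30 min at RT, then streptavidin donor/nickel chelate acceptor beads (10 ug/mL) for 30 min.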
Active calls of the source: *; ? = inconclusive; nt = not tested or not shown; [ ] = remark or other dose. Calls follow the shape of the dose curve; as a rule, active = well fitted curve in the direction sought with a large enough effect; inconclusive = small, poorly fitted or top-dose-only effect, or another doubt; inactive = no such curve, though single readings can be large; an effect the other way counts as inactive or inconclusive. Potency is read from the fitted curve at half-maximal effect.

SMILES	JMJD2A Tudor inh	Sfp inh	G9a inh	BAZ2B inh	PLK1 PBD block	HP1b binding inh
COc1cc(OC)cc(C(=O)N2CCN(C(=O)c3cccnc3)CC2)c1	5%	11%	10%	?	3%	45%
C[C@@H]1[C@H]2[C@@H](O[C@@H]3O[C@H](CO)[C@@H](O)[C@H](O)[C@H]3O)OC=C(C(=O)O)[C@H]2C[C@@H]1O	-5%	nt	-1%[12.7 µM]	1%	8%	31%
O=C(O)CC(CCc1ccccc1)OC1OC(CO)C(O)C(O)C1O (centres undefined)	8.9µM*	-8%	?	?	5%	?
O=C(Cc1cccs1)N1CCN(S(=O)(=O)c2cccc([N+](=O)[O-])c2)CC1	-24%	2%	-1%	-25%	-7%	19%
O=C(/C=C/c1ccc(Cl)cc1Cl)N1CCN(c2ccccc2[N+](=O)[O-])CC1	?	-20%	40µM*	?	-4%	?
Cc1ccccc1CN1CCN(C(=O)c2cc(-c3ccncc3)nc3ccccc23)CC1	?	?	35µM*	?	-14%	-13%
COc1ccc(CCNC(=O)CN2CCC(C)CC2)cc1OC	?	-5%	?	56µM*	-11%	?
O=C(COC(=O)c1ccc(Br)c(S(=O)(=O)N2CCOCC2)c1)NC1CC1	-9%	nt	nt	nt	-10%	28%
Cc1ccc(NC(=O)CN2C(=O)N/C(=C/c3ccc(N4CCOCC4)cc3)C2=O)cc1	-19%	12%	30%[59 µM]	6%	3%	7%
CN(CC(=O)Nc1cccc(Cl)c1)S(=O)(=O)c1ccc2[nH]c3c(c2c1)CCCC3	-36%	nt	?	-29%	nt	6%
Cc1ccc(NCc2ccc(O)c3ncccc23)cc1C	?	8%	18%	13%	3.4µM*	11%
O=C(Oc1ccccc1)N1CCC2(CCCN(c3ncccn3)C2)CC1	nt	-13%	32%[12.7 µM]	nt	nt	nt
CCN(Cc1ccccc1)C(=O)CCc1c(C)nc2c(c(C)nn2-c2ccc(C)c(C)c2)c1C	-10%	nt	-1%[59 µM]	-1%	nt	33%
CCOC(=O)c1c(NC(=O)Nc2ccccc2)sc(C)c1C	-20%	-9%	40µM*	-6%	?	-17%
Cc1c(N=C2NN=C(c3ccc(Cl)cc3)CS2)c(=O)n(-c2ccccc2)n1C	-30%	50µM*	10µM*	-26%	?	1%
O=S(=O)(c1ccccc1)c1nc(-c2cccs2)oc1NCC1CCCO1 (centres undefined)	?	56µM*	32µM*	-5%	-12%	24%
O=C(Cc1c(F)cccc1Cl)Nc1cccc(S(=O)(=O)NC2=NCCCCC2)c1	-17%	nt	-18%[0.501 µM]	-1%	-1%	19%
CCCN1C(=O)/C(=C\C=C2/Sc3ccccc3N2CC)SC1=S	nt	-14%	?	?	nt	nt
O=C(COC(=O)Cn1[nH]c(=O)c2ccccc2c1=O)NNC(=O)c1ccc(Br)cc1	3%	nt	?	-19%	4%	49%
COc1ccc(-n2c(=O)c(C)nc3cnc(Nc4cccc(OC)c4)nc32)cc1	nt	-2%	14%[12.7 µM]	nt	nt	nt
O=C(Nc1ccc(CN2CCOCC2)cc1)c1cccc(-c2cc3ccccc3oc2=O)c1	-25%	-6%	?	79µM*	-1%	15%
Cc1cccc(N2CCN(C(=S)c3ccc([N+](=O)[O-])cc3)CC2)c1	40µM*	25µM*	4µM*	11µM*	4.7µM*	32µM*
NS(=O)(=O)c1ccc(NC(=O)NC2CCCCC2)cc1	-8%	-6%	1%	5%	1%	40%
Cc1cn(C2CCCCO2)c(=O)nc1NO (centres undefined)	89µM*	nt	nt	nt	-3%	14%
CCC(C)(C)NC(=O)C(c1ccc(C)cc1)N(CCN1CCOCC1)C(=O)CNC(=O)c1cccs1 (centres undefined)	?	1%	nt	-13%	30µM*	-7%
Cc1cccc(NC(=O)Cn2c(O)c(N=NC(=O)c3ccccc3O)c3ccccc32)c1	?	?	-6%[59 µM]	79µM*	?	22%
CN(C)c1ccc(CNc2nc(-c3ccco3)nn2S(=O)(=O)c2ccc(Cl)cc2)cc1	?	nt	1%[59 µM]	12%	nt	-19%
CC(C)(C)n1cnc2cc(NC(=O)c3ccccc3)ccc21	-16%	15%	-4%	-4%	-1%	26%
